A selection: hits, their analogues and other compounds. The true share with any hit is near 3.8%.
S2 tox = Viability Counterscreen for Primary qHTS for Inhibitors of ATXN expression; 400,000 tested, 0.49% active; Potency, µM (top dose mostly 56.7 µM), most hits filed as cytotoxic; S2 cells (HEK-293 line with an ATXN2-luciferase reporter) viability, CellTiter-Fluor protease fluorescence, 24 h; also: nearly all actives have a fitted effect of over 40% in size
Nrf2 inh = Nrf2 qHTS screen for inhibitors | Potency, µM (highest dose often 46 µM), most hits filed as inhibitors | AID 504444, 2011 | 360,000 tested, 2.1% active | A549 ARE-Fluc reporter, luciferase luminescence, 18-24 h; also: nearly all actives have a fitted effect of over 60% in size
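Reporter: ARE-Fluc in A549. Exposure: 18-24 h, 37 °C, 5% CO2, 5% FBS OPTI-MEM. Readouts: fluorescent cytotoxicity (CellTiter-Fluor), then luminescent Nrf2 signal after BugLite.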
TGFb inhibitor = qHTS for Inhibitors of TGF-b; HepG2 CAGA-GFP TGF-b/SMAD3 reporter, GFP fluorescence, 18 h; TGF-beta stimulated, 500 pg/mL final; Potency, µM (doses to about 46.1 µM), usual class: inhibitors; 410,000 tested, 1.2% active; AID 588855, 2011; also: nearly all actives have a fitted effect of over 65% in size
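Inhibition of TGF-beta-driven CAGA-GFP reporter expression in HEPG2 cells is measured by cellular GFP fluorescence after 18 h stimulation with 500 pg/mL recombinant TGF-beta in 1% FBS medium at 37 degrees C.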
A549 viability = Nrf2 qHTS screen for inhibitors: counterscreen for cytotoxicity | A549 ARE-Fluc cells, CellTiter-Fluor viability, 18-24 h | Potency, µM (doses to about 46 µM), usual class: inhibitors | 390,000 tested, 0.16% active | AID 504648, 2011
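A549 ARE-Fluc cells in 5% FBS OPTI-MEM, 5000 cells/well, rested 2 h then exposed to compounds in concentration-response for 18-24 h at 37 °C. Viability by CellTiter-Fluor fluorescence (Ex 405/Em 525) after 30 min; luciferase luminescence (BugLite, 15 min, RT) read afterwards.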
ATXN2 expr inh = Primary qHTS for Inhibitors of ATXN expression. HEK-293 ATXN2-luciferase reporter, luminescence, 24 h. Potency, µM (doses to about 57 µM), most hits filed as inhibitors. 360,000 tested, 0.72% active. AID 1745845, 2022; also: nearly all actives have a fitted effect of over 55% in size
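ATXN2-luciferase reporter cells (luciferase flanked by upstream and downstream ATXN2 gene portions) were treated 24 h at 37 °C with compounds at up to 57 uM. SteadyGlo luminescence gave expression; GF-AFC fluorescence gave viability.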
HepG2 tox = qHTS for Inhibitors of TGF-b: Cytotox Counterscreen; HepG2 CAGA-GFP viability, ATP luminescence, 18 h; Potency, µM (doses to about 46.1 µM), actives largely listed as cytotoxic; 410,000 tested, 0.76% active
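HepG2 CAGA-GFP cells (1000/well, DMEM with 1% FBS) received compound, then TGF-beta at 500 pg/mL final, and were incubated 18 hours at 37 degrees C. Viability was read by CellTiter-Glo luminescence. Media-only wells were set as complete cell-killing and DMSO as no toxicity.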
A number is an active result; [ ] = dose if it differs, or a comment. Calls follow the shape of the dose curve; as a rule, active = well fitted curve in the direction sought with a large enough effect; inconclusive = small, poorly fitted or top-dose-only effect, or another doubt; inactive = no such curve, though single readings can be large; an effect the other way counts as inactive or inconclusive.

For CCn1c(C(=O)N2CCCC(C(=O)O)C2)cc2sccc21 (stereo not given) the results were S2 tox inactive, Nrf2 inh inactive, TGFb inhibitor inactive, A549 viability inactive, ATXN2 expr inh inactive and HepG2 tox inactive.
`COc1ccc(NC(=O)C2CCN(c3nc(-c4ccc(OC)cc4)no3)CC2)cc1` gave S2 tox inactive, Nrf2 inh inactive, TGFb inhibitor inactive, A549 viability inactive, ATXN2 expr inh inactive and HepG2 tox inactive.
O=S(=O)(Nc1ccc(Cl)cc1)c1cccc(S(=O)(=O)c2ccc(Cl)c(Cl)c2)c1 was read as S2 tox inconclusive, Nrf2 inh inconclusive, TGFb inhibitor 14.1µM, A549 viability inactive, ATXN2 expr inh inconclusive and HepG2 tox inactive.
`CCN(CC)CCn1c(=N)n(CCOc2ccccc2Cl)c2ccccc21` gave Nrf2 inh inactive, TGFb inhibitor inconclusive, A549 viability inconclusive and HepG2 tox inactive.
For O=C(Nc1cccc(-c2nc3ccccc3[nH]2)c1)c1cccc(NC(=O)c2ccco2)c1 the results were S2 tox 31.6µM, TGFb inhibitor inconclusive, A549 viability inconclusive, ATXN2 expr inh inconclusive and HepG2 tox inactive.
O=C(CSc1ccccc1)NCC1(N2CCCCC2)CCCCC1 was read as S2 tox inconclusive, Nrf2 inh inactive, TGFb inhibitor inactive, A549 viability inactive, ATXN2 expr inh inactive and HepG2 tox inactive.
COc1cccc(CNC(=O)Cn2c(=O)oc3cc(S(=O)(=O)N4CCCC4)ccc32)c1 was read as S2 tox inactive, Nrf2 inh inactive, TGFb inhibitor inactive, A549 viability inactive, ATXN2 expr inh inactive and HepG2 tox inactive.
CCN(CC)CCCNC(=O)CSc1nc(-c2ccc(OC)cc2)cc(C(F)(F)F)n1 was read as S2 tox inactive, TGFb inhibitor inactive, A549 viability inactive, ATXN2 expr inh inactive and HepG2 tox inactive.
Screening Nc1ccc(C(=O)N/N=C/c2cn(Cc3cccc(F)c3)c3ccccc23)cc1 returned S2 tox inactive, Nrf2 inh inconclusive, TGFb inhibitor 1.26µM, A549 viability inactive, ATXN2 expr inh inactive and HepG2 tox inactive.
`COc1ccc(C(=O)c2c(C(F)(F)F)oc3c2C(=O)c2ccccc2C3=O)cc1OC` gave S2 tox 28µM, TGFb inhibitor 4µM, A549 viability inconclusive, ATXN2 expr inh inconclusive and HepG2 tox 3.5µM.
`S=C(NCCCN(Cc1ccc(Cl)cc1)c1ccc(Br)cn1)NCc1ccc2nc[nH]c2c1` gave Nrf2 inh inconclusive, TGFb inhibitor inconclusive, A549 viability inactive and HepG2 tox inactive.
O=C(CCCN1C(=O)/C(=C/c2ccccc2Cl)SC1=S)NNC(=O)c1ccncc1 was read as S2 tox inactive, Nrf2 inh 26µM, TGFb inhibitor inactive, A549 viability inactive, ATXN2 expr inh inactive and HepG2 tox inactive.
Screening O=[N+]([O-])c1ccc(NC(=S)NCCc2ccccc2)cc1 returned S2 tox inactive, Nrf2 inh inconclusive, TGFb inhibitor inconclusive, A549 viability inconclusive, ATXN2 expr inh inactive[11.3 µM] and HepG2 tox inactive.
C/C(=N\NC(=O)c1cc(Br)ccc1O)c1ccccn1 was read as S2 tox inactive, Nrf2 inh inactive, TGFb inhibitor inconclusive, A549 viability inactive, ATXN2 expr inh inconclusive and HepG2 tox inactive.
O=C(Cn1cc(CNCc2ccccc2)nn1)Nc1cc(C(F)(F)F)ccc1Cl was read as Nrf2 inh inactive and A549 viability inactive.
For CC(=O)Nc1ccc(NC(=O)CN(c2cc(Cl)ccc2Cl)S(C)(=O)=O)cc1 the results were S2 tox inactive, Nrf2 inh inactive, TGFb inhibitor inactive, A549 viability inactive, ATXN2 expr inh inactive and HepG2 tox inactive.
COc1ccc(CCNCCC(c2ccccc2)c2ccccc2)cc1OC was read as S2 tox inconclusive, TGFb inhibitor inconclusive and HepG2 tox 13µM.
Screening CCCN(CCC)S(=O)(=O)c1ccc(Cl)c([N+](=O)[O-])c1 returned S2 tox 24µM, Nrf2 inh inactive, TGFb inhibitor inconclusive, A549 viability inactive, ATXN2 expr inh inconclusive and HepG2 tox inactive.
For CC(C)CC(NC(=O)CCC(=O)OCC(=O)[C@@]1(O)CCC2[C@@H]3CCC4=CC(=O)C=C[C@]4(C)C3[C@@H](O)C[C@@]21C)C(=O)O (stereo not given in full) the results were S2 tox inactive, Nrf2 inh inconclusive, TGFb inhibitor inactive, A549 viability inactive and HepG2 tox inactive.
For COC(=O)c1cc(C)nc2c1C(=O)C(=O)C=C2N1CCOCC1 the results were S2 tox 3.16µM, Nrf2 inh 16.4µM, TGFb inhibitor 4.47µM, A549 viability inconclusive, ATXN2 expr inh 3.55µM and HepG2 tox 5.01µM.
Screening NC(Cc1ccc(Cl)cc1)c1csc(Nc2ccc(C(F)(F)F)cn2)n1 (stereo not given) returned S2 tox 31.6µM, TGFb inhibitor inconclusive, ATXN2 expr inh inactive and HepG2 tox inactive.
For COc1ccc(NC(=O)c2sc3ncnc(N4CCN(c5ccccn5)CC4)c3c2C)cc1Cl the results were S2 tox inactive, Nrf2 inh 15µM, TGFb inhibitor inconclusive, A549 viability inconclusive, ATXN2 expr inh inconclusive and HepG2 tox inactive.
`CCCCNc1nc(Oc2ccc(=O)n(-c3ccccc3)n2)nc(N(C)C)n1` gave S2 tox inactive, Nrf2 inh inactive, TGFb inhibitor inactive, A549 viability inactive, ATXN2 expr inh inactive and HepG2 tox inactive.
`COc1cccc(CN(C)C(=O)c2ccc(NS(=O)(=O)c3ccc4[nH]c(=O)[nH]c4c3)cc2)c1OC` gave S2 tox inactive, Nrf2 inh inactive, TGFb inhibitor inactive, A549 viability inactive, ATXN2 expr inh inactive and HepG2 tox inactive.
`Cc1ccc(S(=O)(=O)N2CCOC23CCN(C(=O)c2ccccc2Br)CC3)cc1` gave S2 tox inactive, Nrf2 inh inactive, TGFb inhibitor inactive, A549 viability inactive and HepG2 tox inactive.

Screening data deposited in PubChem BioAssay by National Center for Advancing Translational Sciences (NCATS).
